From PubChem
FAS TE block: blocks the thioesterase domain of human fatty acid synthase. P49327. recombinant FAS-TE, OMFH fluorogenic substrate, fluorescence endpoint. inhibition, % at 15 µM. hit rate 0.67% among 360,000. AID 602261;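 active means compounds whose normalised, plate-corrected inhibition of enzyme fluorescence in the single-dose primary screen is 50% or more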;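 further: 0% = DMSO with enzyme and 100% = substrate without enzyme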
GRIN3A LBD mod: modulates the human NR3A ligand-binding domain | Tm shift relative to glycine control, % at 25 µM | hit rate 2.5% among 340,000 | AID 1259313 | NR3A LBD differential scanning fluorimetry, Tm shift; 0% = protein alone, 100% = glycine-bound protein;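 active means melting temperature shift of at least 10% of the positive control shift, at one fixed dose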
rCAG binder: r(CAG) repeat RNA binding; TO-PRO-1 dye displacement fluorescence; inhibition, % at 3 µM; hit rate 1.3% among 370,000; AID 651821;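 active means inhibition above the plate cutoff, the mean of all test compounds on that plate plus 3 SD, cut at about 35% in these data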;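 further: 0% = DMSO alone and 100% = 100 µM mitoxantrone as full dye displacement; higher means more dye released from RNA so lower well fluorescence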
MPTP block: blocks calcium-induced mitochondrial swelling; isolated mouse mitochondria, Ca2+ swelling absorbance, 30 min; inhibition, % at 10 µM; hit rate 1.4% among 360,000; AID 602449;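 active means inhibition of 50% or more, scaled per plate between neutral and stimulator controls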;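 further: 0% = DMSO wells given calcium and 100% = 1 mM EGTA wells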
Myeloid diff 2: myeloid differentiation induction; ER-HoxA9 myeloid progenitors, lysozyme-GFP differentiation, flow cytometry; hit rate 1% among 360,000; calls only at 10 µM;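 active means normalized GFP-positive differentiation at or above the plate's own cutoff, the solvent-only control mean plus 3 SD; inconclusive means no clear call, values can overlap the other calls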;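 further: cells exposed to compound for four days before flow analysis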
rCAG bind conf: r(CAG) RNA repeat binding, confirmation; hit rate 70% among 4,300; inhibition, % at 3 µM; AID 652065; shares compounds with rCAG binder; TO-PRO-1 dye displacement fluorescence;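 active means inhibition above a per-plate cutoff, the mean inhibition of sample wells plus 3 SD, cut at about 35% in these data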;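 further: loss of TO-PRO-1 fluorescence as compound displaces dye from 1x1 AA loop RNA; 0% = DMSO only wells and 100% = 100 µM mitoxantrone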
DNA CAG counter: disrupts DNA CAG TO-PRO-1 complex, flagging rCAG hits; hit rate 94% among 4,300; shares compounds with rCAG binder; d(CAG) DNA oligo TO-PRO-1 dye displacement, fluorescence; inhibition, % at 3 µM;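 active means inhibition above its plate's cutoff, the mean test-well inhibition plus 3 SD, cut at about 4.8% in these data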;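 further: 0% = DNA dye mix with DMSO and 100% = 100 µM mitoxantrone; hits displace the dye from DNA and so lower well fluorescence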
DNA CAG DR: counter-screen for rCAG binders: inhibitors of DNA CAG TO-PRO-1 complex. shares compounds with rCAG binder. DNA CAG/GTC duplex TO-PRO-1 dye displacement fluorescence. IC50, µM. hit rate 20% among 250; in the data active means IC50 below about 10 µM
Starred values were filed as active, the others as inactive; i = inactive; ? = inconclusive; . = not tested or not shown. Compounds with a hit are over-represented: about 5.7% of the library has one in this group of screens.

SMILES	FAS TE block	GRIN3A LBD mod	rCAG binder	MPTP block	Myeloid diff 2	rCAG bind conf	DNA CAG counter	others
C/C(CC(=O)N1CCCC1)=N\NC(=O)c1cc2ccccc2cc1O	-8	-2	38*	2	i	15	6.2*
O=S(=O)(Nc1ccc(-c2ccc3nncn3n2)cc1)c1cccc(F)c1	-3	3	5	-1	i	.	.
Cc1cc(=O)n(CCc2ccccc2)c(O)c1C#N	1	0	64*	-3	i	11	4.4*
O=C(NC(=S)Nc1ccc(Cl)c(C(=O)O)c1)c1cccc(COc2ccccc2)c1	-39	-3	71*	1	i	67*	30*
COc1ccc(Oc2ccc(C(F)(F)F)cc2NC(=O)CC(CC(=O)O)c2ccccc2)cc1 (configuration not stated)	1	-1	46*	4	i	42*	8.0*
O=[N+]([O-])c1ccc(COc2cccc(CO)c2)cc1	.	.	3	.	.	.	.
COc1ccc(C(=O)Nc2ccc(S(=O)(=O)Nc3cnc4ccccc4n3)cc2)cc1	-3	-1	46*	0	i	28	5.7*
O=C(NN=Cc1ccccc1O)C(=O)Nc1ccc(F)cc1	.	.	4	.	.	.	.
Cc1cc(OCc2nn[nH]n2)c2c(C)c(Cc3ccccc3)c(=O)oc2c1	6	-10	50*	-2	i	50*	13*
COc1cc(/C=C(\C#N)C(=O)NC2CCCCC2)ccc1OCc1ccc(C(=O)O)cc1	4	0	40*	-1	i	38*	9.2*
Cc1ccc(C)c(Sc2ccc(S(=O)(=O)Nc3ccc(C(=O)O)cc3)cc2)c1	9	-18	38*	5	i	41*	11*
CCCCCCCc1nn2c(=O)cc(O)nc2s1	-8	-3	19	0	i	.	.
O=C(NCc1ccncc1)Nc1ccc(Cc2ccc(NC(=O)NCc3ccncc3)cc2)cc1	-1	.	5	-1	i	.	.
CC1CCCN(CCOCCOc2ccc(Br)cc2Cl)C1 (configuration not stated)	-8	0	1	3	i	.	.
N#CC(c1cccc(Cl)c1)c1ncc(C(F)(F)F)cc1Cl (configuration not stated)	11	3	-4	2	i	.	.
CCc1ccc(C(=O)Cn2cnc3cc([N+](=O)[O-])ccc3c2=O)cc1	2	-3	7	0	i	.	.
CCOc1cc(/C=C2/SC(=S)N(CC(=O)O)C2=O)ccc1OC(=O)c1cccs1	-1	6	58*	4	i	71*	30*	DNA CAG DR=i
O=S(=O)(Nc1ccc(-c2nc3cccnc3s2)cc1)c1ccc(Cl)s1	11	3	66*	6	i	71*	32*	DNA CAG DR=i
CC(=O)NCc1ccc(OCCCN2CCC(C(O)(c3ccccc3)c3ccccc3)CC2)cc1	.	.	-1	.	.	.	.
CCCC[C@H]1C2CC(OC(=O)Nc3cccc(Cl)c3)C(C2)[C@H]2CCCCN21 (some centres not stated)	.	.	1	.	.	.	.
Cc1cccc(OCCSCc2nc3ccccc3[nH]2)c1	3	-1	3	2	i	.	.
O=C(Cc1cccc2ccccc12)Nc1cc(Cl)ccc1C(=O)O	6	4	46*	2	i	35*	8.1*
N#C/C(=C/c1ccc(OC(=O)c2ccc(Br)s2)cc1)c1nc2ccccc2[nH]1	-1	3	5	0	i	.	.
[N-]=C=C1C(=S)NC(=O)[C@H]([n+]2ccccc2)[C@H]1c1ccc(Cl)cc1	11	12*	44*	-3	i	64*	28*
